Screens: PubChem, Milwaukee Institute for Drug Discovery
In the library only some 7.6% were active in any assay of this set; here they are far more common.
HCV NS3h FP: HCV NS3 helicase inhibitors, primary screen, biochemical, fluorescence polarization, ChemBridge library | NS3h Cy5-dT15 DNA binding | inhibition, % at 100 µM | actives 1.6% (n = 16,000) | AID 687043, 2013;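 active = inhibition above the average over every tested compound plus 3 SD, cut at about 40% in these data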
Cy5 interf NS3h: Cy5 fluorescence quenchers or enhancers, artefact control for HCV NS3 helicase inhibitor project, biochemical, ChemBridge library, Cy5 readout. fluorescence interference ratio at 100 µM. actives 6% (n = 16,000). Cy5-dT15 DNA with NS3h, fluorescence interference; actives lie on both sides; signal over control mean, under 1 quenches;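 active = compound fluorescence over control fluorescence at most 0.8, a quencher, or at least a set upper limit, an enhancer; inactive = ratio between 0.8 and the set upper limit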
Numbers without * were called inactive.

SMILES	HCV NS3h FP	Cy5 interf NS3h
O=C1NC(=O)C(=Cc2ccccc2OCc2ccc(F)cc2)C(=O)N1	28.2	1.03
COc1cc(/C=N\n2cnnc2)cc(OC)c1O	1.2	0.671*
Cc1[nH]c2ccccc2c1/C=C(\C#N)C(=O)Nc1cccc(Cl)c1C	18.4	1.07
Cc1ccc(OCC(=O)Oc2ccc(C(=O)c3ccccc3)cc2C)c(C)c1	3.1	1.05
c1n[nH]c(SCc2ccc(CSc3ncn[nH]3)cc2)n1	-3.3	0.97
Cc1ccc(S(=O)(=O)NCCOc2ccccc2Cl)cc1[N+](=O)[O-]	4.8	0.791*
Cc1ccc(/C(N)=N\OC(=O)c2ccc(F)cc2)cc1	22.5	1.03
COC(=O)C1=C(C)N=c2s/c(=C/c3ccc(F)cc3)c(=O)n2C1c1ccc(OC)cc1 (stereo not drawn)	7.9	0.902
CCOc1ccc(NC(=O)c2cccc(Oc3ccccc3)c2)c([N+](=O)[O-])c1	6.8	1.08
CCOC(=O)c1ccc2nc(NC(=O)COC(=O)c3cc4ccccc4o3)sc2c1	-13.0	0.985
COc1ccc(/C=N\Nc2nc(C(F)(F)F)c(-c3ccc(F)cc3)s2)cc1OC	12.0	0.807
CCc1ccccc1NC(=O)c1ccc(I)cc1	13.7	0.949
Cc1ccccc1NCn1c(=S)oc2ccccc21	13.3	0.65*
CC1C(c2ccccc2)NC(c2ccccc2)C(C)C1O (stereo not drawn)	-3.7	1.03
COc1ccc(/C(C)=N\N=C(\C)c2ccc(OC)cc2OC)c(OC)c1	15.9	0.666*
CC(=O)c1ccc(N2C(=O)C3C4C=CC(O4)C3C2=O)cc1 (stereo not drawn)	6.8	0.878
COc1cccc(N2C(=O)C(=O)C(=C(O)c3ccccc3)C2c2ccc(C)cc2)c1 (stereo not drawn)	-0.7	0.988
O=c1/c(=C/c2ccccc2OS(=O)(=O)c2ccccc2[N+](=O)[O-])sc2nc3ccccc3n12	-2.6	0.9
COc1ccc(CSc2nnc(SCc3ccc(OC)cc3)s2)cc1	0.3	1.01
O=S(=O)(c1cc(Cl)ccc1Cl)N1CCC(Cc2ccccc2)CC1	3.3	1.03
COc1ccc(NC(=O)c2ccc(C)c([N+](=O)[O-])c2)cc1	13.3	0.736*
O=[N+]([O-])c1cc(N=Cc2ccc(Br)s2)ccc1Cl	-2.4	0.955
CC(=O)CC(=O)Nc1ccc(Cl)c(Cl)c1	3.1	1
O=C1c2cccnc2C(=O)N1c1ccc(Oc2ccc(N3C(=O)c4cccnc4C3=O)cc2)cc1	18.6	0.679*
CC1=NN(C(=O)c2cccnc2)C(C)(O)C1(C)C (stereo not drawn)	-2.5	0.647*
SMILES	HCV NS3h FP	Cy5 interf NS3h
CCOc1ccc(NC(=O)CSc2nc3ccccc3[nH]2)cc1	1.7	0.921
O=C1N=c2ccc([N+](=O)[O-])cc2=C1c1sc(=S)n(Cc2ccco2)c1O	8.7	1.12
C=C1CSc2nc(=O)c3c4c(sc3n21)CCC4	5.8	0.938
Cc1ccc(N2NC(=O)/C(=C/c3cccc(Br)c3)C2=O)cc1	23.1	0.785*
O=C(COc1ccccc1[N+](=O)[O-])Nc1ccc(Cl)c(Cl)c1	0.3	0.993
COc1ccc(C2=C/C(=C\c3c(OC)ccc4ccccc34)C(=O)O2)c(OC)c1	8.2	0.994
CCOC(=O)C1=C(C)NC(=S)NC1c1ccc(OC(=O)c2ccco2)c(OC)c1 (stereo not drawn)	11.5	0.918
COc1cc(/C=N/n2nnnc2N)ccc1OCc1ccc(F)cc1	10.5	0.767*
Cc1ccc(C)n1-c1cccc2cccnc12	-87.4	0.0702*
Cc1ccc2oc(C(Cl)(Cl)Cl)cc(=O)c2c1	-2.5	0.598*
Cc1ccc(/C=N\n2nnnc2N)cc1	-7.2	0.96
CCN(CC)c1ccc(NC(=O)c2ccc(-c3ccc([N+](=O)[O-])cc3C)o2)cc1	8.5	0.969
CCCCNC(=O)/C(=C\c1ccc(-c2cccc([N+](=O)[O-])c2)o1)NC(=O)c1ccccc1	7.2	1.04
Cc1cccc(NC(=O)CSc2nc3ccc(C)cc3[nH]2)c1	16.1	0.654*
CCCN(CCC)C(=O)c1c(NC(=O)c2cccs2)sc2c1CCCCC2	1.2	0.674*
CCOC(=O)/C=C(/C)Nc1c(C)n(C)n(-c2ccccc2)c1=O	-1.9	1.01
CCOC(=O)c1sc(NN=C(C#N)C#N)c(C(=O)OCC)c1C	-1.5	0.562*
CN(C)CC(O)CN(c1ccccc1)S(=O)(=O)c1ccc([N+](=O)[O-])cc1 (stereo not drawn)	0.0	0.788*
COc1ccccc1-c1nnc(-c2sc3cc(Cl)ccc3c2Cl)o1	15.6	1.01
COCCCN1C(=O)/C(=C\c2ccc(OC)c(OC)c2)SC1=S	12.5	1.06
O=S(=O)(Nc1nc2ccccc2nc1N1CCCCC1)c1ccccc1	9.1	0.939
O=C(COc1ccccc1Cl)NNC(=O)c1ccccc1I	11.9	1.04
COc1ccc(CN2C(=O)NC(=O)/C(=C\C=C\c3ccccc3)C2=O)cc1	-26.9	1.89*
N#Cc1c(-c2ccco2)c2c([nH]c1=S)CCCC2	18.5	1.08
O=C(NNC(=O)c1ccc(Oc2ccc(C(=O)NNC(=O)c3ccncc3)cc2)cc1)c1ccncc1	-17.3	1.02
SMILES	HCV NS3h FP	Cy5 interf NS3h
CCOc1ccc(N2C(=O)NC(=O)/C(=C\c3ccc(OCC)c(Cl)c3)C2=O)cc1	13.7	1.04
COc1ccc(C2C(=C(O)c3ccccc3)C(=O)C(=O)N2c2cccc(Cl)c2)cc1OC (stereo not drawn)	5.6	0.901
O=C(CSc1nc2ccccc2o1)c1ccc(-c2ccccc2)cc1	2.2	0.628*
COC(=O)c1cc(C(=O)NCc2ccc(OC)cc2)cc([N+](=O)[O-])c1	9.9	0.962
O=C(COc1ccccc1[N+](=O)[O-])Nc1ccc2oc(-c3ccccc3Br)nc2c1	-19.8	1.06
COc1cc(/C=C2/C(=O)NC(=O)N(c3ccccc3F)C2=O)ccc1OCc1ccc(C(=O)O)cc1	4.8	1.06
CCc1ccccc1N(CC(=O)Nc1ccc(Br)cc1)S(C)(=O)=O	8.7	1.01
COc1ccc(N=C2C(=O)Nc3ccc(C)c(Br)c32)cc1	21.3	0.659*
COc1cc(C=C2C(=O)NC(=S)NC2=O)ccc1OCc1ccc(Cl)cc1	17.7	0.678*
CC(=O)N1C(=O)/C(=C2/SC(=Nc3ccc(Br)cc3)NC2=O)c2ccccc21	10.0	1.22*
Cc1cc(Br)ccc1NC(=O)c1ccc(C)c([N+](=O)[O-])c1	15.4	1.07
O=C(O)c1cnn2c1NC(c1ccc(Br)cc1)CC2C(F)(F)F (stereo not drawn)	-11.6	0.788*
O=C(O)CCCc1nc2ccccc2s1	-4.6	1.03
COc1ccccc1C(=O)O/N=C1\CCCc2c1ccc(OC)c2[N+](=O)[O-]	21.7	0.741*
CCN(CC)C(=O)COc1ccc2oc(C)c(C(=O)OC(C)C)c2c1	15.5	0.788*
Cc1ccc(N2C(=O)CC(N3CCOCC3)C2=O)cc1 (stereo not drawn)	1.0	1.05
O=C(CSc1nnc(-c2ccncc2)n1-c1ccccc1)c1ccc(NS(=O)(=O)c2ccccc2)cc1	12.4	0.96
COc1cccc(NC(=O)c2sc3cc(C)ccc3c2Cl)c1	-1.6	0.981
Cc1cc([N+](=O)[O-])ccc1-c1cc2ccccc2oc1=O	17.7	0.69*
Cc1cc(C(F)(F)F)nn1CC(=O)Nc1sc2c(c1C(N)=O)CCC(C)C2 (stereo not drawn)	10.5	0.75*
